In PubChem BioAssay AID1159580 (chemical genetic matrix, 2015):
Where “and” joins values, the source holds several entries; their conditions need not be identical. Equal entries are not always repeated. Screen size: about 5,500 compounds; about 2,000 (36%) were called active. Inconclusive results (about 18%) are left out. No stated cut-off is given here; in the data, active means normalized growth mostly below about 0.91 (no sharp cut-off); inconclusive means no clear call, values can overlap the other calls; inactive means mostly above about 0.92. The list shows a part of the results.

Experiment: chemical genetic growth profiling, strain panel (AID 1159580);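 further: tested at 20 µM; growth read once vehicle control cultures reached saturation at 30 °C; 1 = growth at the plate median or of vehicle wells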
Settings: S. cerevisiae deletion strains, growth OD

Measured: normalized growth

CNC(=O)CSP(=S)(OC)OC
inactive: locus YAL013W, strain DEP1, stronger effect = lower value 1.02 | locus YAL021C, strain ccr4, stronger effect = lower value 1.01 | locus YAL026C, strain drs2, stronger effect = lower value 1.01 | locus YAL030W, strain snc1, stronger effect = lower value 1.01 | locus YBL061C, strain skt5, stronger effect = lower value 1.03 | locus YBR009C, strain hhf1, stronger effect = lower value 0.999 | locus YBR021W, strain FUR4, stronger effect = lower value 0.994 | locus YBR023C, strain chs3, stronger effect = lower value 1.03 | locus YBR171W, strain sec66, stronger effect = lower value 1.03 | locus YBR229C, strain ROT2, stronger effect = lower value 1.01 | locus YBR231C, strain swc5, stronger effect = lower value 1.01 | locus YBR279W, strain paf1, stronger effect = lower value 1.01 | locus YCL011C, strain gbp2, stronger effect = lower value 1.02 | locus YCL016C, strain dcc1, stronger effect = lower value 1.02 | locus YCL029C, strain bik1, stronger effect = lower value 1.01 | locus YCL061C, strain MRC1, stronger effect = lower value 1.01 | locus YCL069W, strain vba3, stronger effect = lower value 1.02 | locus YCR088W, strain abp1, stronger effect = lower value 1.01 | locus YDL005C, strain med2, stronger effect = lower value 1.03 | locus YDL035C, strain GPR1, stronger effect = lower value 1.02 | locus YDL040C, strain nat1, stronger effect = lower value 1.02 | locus YDL074C, strain BRE1, stronger effect = lower value 0.971 | locus YDL101C, strain DUN1, stronger effect = lower value 1 | locus YDL134C, strain PPH21, stronger effect = lower value 1 | locus YDL185W, strain tfp1, stronger effect = lower value 1.03 | locus YDL192W, strain arf1, stronger effect = lower value 1.02 | locus YDR001C, strain nth1, stronger effect = lower value 1.01 | locus YDR069C, strain doa4, stronger effect = lower value 1.02 | locus YDR101C, strain arx1, stronger effect = lower value 1.02 | locus YDR137W, strain rgp1, stronger effect = lower value 1.03 | locus YDR150W, strain NUM1, stronger effect = lower value 1.01 | locus YDR159W, strain sac3, stronger effect = lower value 1.02 | locus YDR162C, strain NBP2, stronger effect = lower value 1.01 | locus YDR195W, strain ref2 0.99 | locus YDR297W, strain sur2, stronger effect = lower value 1.01 | locus YDR318W, strain mcm21, stronger effect = lower value 1.02 | locus YDR334W, strain swr1, stronger effect = lower value 1.02 | locus YDR335W, strain msn5, stronger effect = lower value 1.01 | locus YDR388W, stronger effect = lower value 1.02 | locus YDR392W, strain spt3, stronger effect = lower value 1.01 | locus YDR502C, strain sam2, stronger effect = lower value 1.02 | locus YEL003W, strain gim4, stronger effect = lower value 1.01 | locus YEL037C, strain rad23, stronger effect = lower value 1.02 | locus YEL061C, strain CIN8 (second series), stronger effect = lower value 1.01 | locus YEL061C, strain CIN8, stronger effect = lower value 1.01 | locus YER015W, strain faa2, stronger effect = lower value 1.02 | locus YER016W, strain bim1, stronger effect = lower value 1.02 | locus YER110C, stronger effect = lower value 1.02 | locus YER111C, strain swi4, stronger effect = lower value 1.01 | locus YER155C, strain BEM2 (second series), stronger effect = lower value 1.02 | locus YER155C, strain BEM2, stronger effect = lower value 1.01 | locus YER167W, strain BCK2, stronger effect = lower value 1.01 | locus YFR010W, strain ubp6, stronger effect = lower value 1.01 | locus YGL078C, strain dbp3, stronger effect = lower value 1.02 | locus YGL086W, strain mad1, stronger effect = lower value 1.01 | locus YGL167C, strain pmr1, stronger effect = lower value 1.02 | locus YGL173C, strain kem1, stronger effect = lower value 1.02 | locus YGL227W, strain vid30, stronger effect = lower value 1.01 | locus YGL240W, strain doc1, stronger effect = lower value 1 | locus YGL248W, strain PDE1, stronger effect = lower value 1 | locus YGL253W, strain hxk2, stronger effect = lower value 1.03 | locus YGR078C, strain PAC10, stronger effect = lower value 1.02 | locus YGR135W, strain pre9, stronger effect = lower value 1.01 | locus YGR229C, strain SMI1, stronger effect = lower value 1.03 | locus YGR252W, strain gcn5, stronger effect = lower value 0.995 | locus YHR013C, strain ard1, stronger effect = lower value 1.01 | locus YHR027C, strain rpn1, stronger effect = lower value 1.02 | locus YHR030C, strain SLT2, stronger effect = lower value 1.03 and 1.08 | locus YHR079C, strain IRE1 (second series), stronger effect = lower value 1.02 | locus YHR079C, strain IRE1, stronger effect = lower value 1.04 | locus YHR094C, strain hxt1, stronger effect = lower value 1.02 | locus YHR129C, strain ARP1, stronger effect = lower value 1.01 | locus YHR142W, strain chs7, stronger effect = lower value 1.03 | locus YHR200W, strain rpn10, stronger effect = lower value 1.02 | locus YIL066C, strain RNR3, stronger effect = lower value 1.04 | locus YIL073C, strain SPO22, stronger effect = lower value 1.09 | locus YIL125W, strain kgd1, stronger effect = lower value 1.01 | locus YIR030C, strain dcg1, stronger effect = lower value 1.03 | locus YJL092W, strain hpr5, stronger effect = lower value 1.01 | locus YJL095W, strain BCK1 (second series), stronger effect = lower value 1.03 | locus YJL095W, strain BCK1, stronger effect = lower value 1 and 1.08 | locus YJL115W, strain asf1, stronger effect = lower value 1.01 | locus YJL129C, strain trk1, stronger effect = lower value 1.03 | locus YJL134W, strain LCB3, stronger effect = lower value 1 | locus YJL154C, strain vps35, stronger effect = lower value 1.01 | locus YJL164C, strain tpk1, stronger effect = lower value 1.02 | locus YJL166W, strain qcr8, stronger effect = lower value 1 | locus YJL168C, strain set2, stronger effect = lower value 1.02 | locus YJL187C, strain SWE1 (second series), stronger effect = lower value 1.02 | locus YJR043C, strain POL32, stronger effect = lower value 0.998 | locus YJR066W, strain TOR1, stronger effect = lower value 0.992
